Compounds with a hit are over-represented: about 9.6% of the library has one in this group of screens.
HCT116 PTEN-null – growth suppressors of cells with PTEN tumor suppressor deletion | viability, % at 10 µM | HCT116 PTEN-null viability, CellTiter-Glo, 60 h; stronger effect = lower value | hit rate 1.2% among 140,000 | AID 827;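 active = viability at or below a set limit, 4 SD under the median of all tested compounds, cut at about 3.7% in these data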;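 note: PTEN knockout HCT116 line with beta catenin targeted HCT116 as companion control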
Ins promoter up – MIN6 insulin promoter up-regulation; z-score at 5 µM; hit rate 0.3% among 190,000; MIN6 insulin promoter-GFP reporter, high-content imaging; stronger effect = higher value;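 active = z-score above 3 at 5 µM with at least 500 cells counted in the well; inconclusive = wells under 500 cells, flagged as cytotoxic or low count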
Autophagy HCS – modulators of autophagy. MEF GFP-LC3 puncta imaging; test concentration mostly 10 µM. calls only at 10 µM (by protocol). hit rate 0.98% among 190,000. AID 463193;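 active = percentage of spot-positive cells more than 3 SD above its plate mean, without a fluorescence outlier flag or 80% toxicity; inconclusive = no clear call, values can overlap the other calls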;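 note: spot-positive cell cutoff set from DMSO-treated cells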
Insulin prom inh – TRM-6 insulin promoter activity inhibition; hit rate 0.9% among 130,000; TRM-6 cells (human fetal islet line), insulin promoter-eGFP reporter, imaging; reporter expression induced with tamoxifen; inhibition, % at 2 µM;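 active = inhibition above the mean plus 3 SD, with well images judged a real hit on visual review, cut at about 60% in these data, passing the limit was not always enough; inconclusive = inhibition over the cutoff but images rejected on review; inactive = inhibition not above the cutoff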
bCat KO growth – beta-catenin-lacking colon tumor cell growth suppression. HCT116 beta-catenin knockout viability, CellTiter-Glo, 60 h; stronger effect = lower value. viability, % at 10 µM. hit rate 1.5% among 140,000. AID 818;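 active = viability at or under a set limit, the compound median less 4 SD, cut at about 6% in these data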;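 note: 0% = Hyamine 1622 control at 20 µM and 100% = untreated cell control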
Lmaj promast – inhibitors of Leishmania major promastigote growth | Leishmania major promastigotes, resazurin fluorescence viability | inhibition, % at 10 µM | hit rate 9% among 200,000 | AID 1063; in the data active = inhibition above about 50%;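 note: promastigotes grown with compound for 44 hours at 28 °C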
Starred values were filed as active, the others as inactive; i = inactive; ? = inconclusive; . = no result shown; + = active, no number.

SMILES	HCT116 PTEN-null	Ins promoter up	Autophagy HCS	Insulin prom inh	bCat KO growth	Lmaj promast
Cc1cc(C)n(-c2cccc(Cl)c2)c(=O)c1C#N	95	0.76	+	.	96	0
CCOC(=O)c1c(CN2CCN(C)CC2)n(C)c2cc(Br)c(OC)cc12	77	-1.3	i	-81	82	100*
CC1(C)CC(=O)c2c(O)c(-c3ccccc3)c(=O)n(-c3ccccc3)c2C1	94	-0.34	i	-33	97	-5
COc1ccccc1C(=O)Nc1nc(-c2ccc(S(=O)(=O)N3CCOCC3)cc2)cs1	9	.	i	-7	5.7*	23
O=C(c1ccc(C(=O)N2CCCc3ccccc32)s1)N1CCCc2ccccc21	87	-0.18	i	-53	106	8
CCC(C)(C)n1nnnc1C(c1cc2ccc(OC)cc2[nH]c1=O)N1CCc2ccccc21 (configuration not stated)	41	0.98	i	.	41	10
COc1ccccc1C(=O)N1CCN(Cc2nc(CC3CC3)no2)CC1	.	0.34	i	.	.	-4
OCC1(Cc2ccccc2Cl)CCN(C/C=C/c2ccccc2)CC1	.	.	i	.	.	88*
CCCCC[n+]1ccn(-c2nc3ccccc3nc2[N-]S(=O)(=O)c2ccc(C)cc2)c1	83	0.55	i	-58	94	100*
CCC(C)(C)c1ccc(Oc2cccc(C(=O)O)c2)cc1	.	0.16	.	.	.	.
O=C(Nc1ccc(NC(=S)NC(=O)c2cccs2)cc1)c1ccccc1	98	.	i	-3	101	-3
Cc1ccc(Nc2cc(C)nc(N3CCOCC3)n2)c(C)c1	87	-0.34	i	-18	76	76*
O=C(/C=C/c1ccccc1)Nc1ccc(CN2CCOCC2)cc1	78	0.21	i	.	82	13
C=CCNC(=O)c1ccc(Sc2ccc(C)cc2)c([N+](=O)[O-])c1	84	-0.59	i	-11	97	-6
CC(=O)NCCOc1nc(N2CCCCC2)nc(N2CCCCC2)n1	.	-0.29	i	.	.	96*
COc1ccc(C(=O)c2sc3nc(C)cc(-c4cccs4)c3c2N)cc1	74	2.7	+	-178	86	73*
CC1=CSC2=NC(=O)/C(=C\c3cccn3-c3ccccc3)C(=N)N12	88	0.43	i	8	90	88*
O=C(CSCc1ccc(Cl)cc1Cl)Nc1ccccc1C(=O)Nc1ccc(C(=O)O)cc1	.	0.44	i	.	.	-6
O=C1C(Cl)=C(N2CCCCCC2)C(=O)N1c1ccccc1	101	0.94	i	-45	100	2
CCc1nnc(NC(=O)CN2CCC(O)(c3ccccc3OC)CC2)s1	99	-0.69	i	-3	104	-4
COc1ccc(C(OCC2CO2)c2ccc(OC)cc2)cc1 (configuration not stated)	.	0.24	i	77*	.	-7
CCOC(=O)N1CCN(CCC(=O)Nc2ccc(OC)cc2)CC1	97	-0.18	i	4	100	1
Nc1ccc(Cc2nc3c(ccc4ccccc43)[nH]2)cc1	70	.	i	27	87	47
Cc1cc(N2CCCC2)nc2ccccc12	.	-0.89	i	.	.	14
O=C(CCl)N1c2ccccc2OCC1c1ccccc1 (configuration not stated)	86	?	i	.	90	57*
SMILES	HCT116 PTEN-null	Ins promoter up	Autophagy HCS	Insulin prom inh	bCat KO growth	Lmaj promast
CS(=O)(=O)c1cccc(NC(=O)C2CC2)c1	.	-1.2	i	.	.	0
O=C(N1CCN(c2ccc(F)cc2)CC1)C12CC3CC(CC(C3)C1)C2	80	0.52	i	33	80	1
CC(C)(C)c1ccccc1OCCOCCSc1ncccn1	78	.	i	-53	79	97*
Nc1c(C(=O)c2ccc(Cl)cc2)oc2ccccc12	57	-0.36	i	-24	60	-4
Cc1ccc(C(c2c(C)[nH][nH]c2=O)c2c(C)[nH][nH]c2=O)cc1[N+](=O)[O-]	96	-0.47	i	19	90	58*
CCn1c(CNc2nc3ccccc3n2C(C)C)nc2ccccc21	81	-0.1	i	-42	78	100*
Cc1cc(=O)oc2cc(OCC(O)CN3CCN(c4ccc(F)cc4)CC3)ccc12 (configuration not stated)	65	-0.38	i	4	85	5
CCOC(=O)c1sc2nc(C)nc(Nc3ccccc3)c2c1C	.	-0.84	i	43	.	21
CNCCOc1ccccc1-c1ccccc1	91	.	i	3	81	4
CC(C(=O)N1CCOCC1)c1ccc([N+](=O)[O-])cc1 (configuration not stated)	100	0.09	i	37	100	55*
Cc1csc(NC(=O)c2nc3nccc(C)n3n2)n1	95	0.7	i	9	102	3
CCOc1ccc(-n2c(=O)c3c(C)c(C(=O)N(C)C)sc3n(CC(=O)Nc3ccccc3F)c2=O)cc1	.	-0.67	i	19	.	-8
O=C(CSc1nnc(-c2cccnc2)n1CCc1ccccc1)N1CCCCC1	112	0.55	+	6	99	-7
Cc1cc(Nc2ccccc2)nn1C(=O)c1ccc(Br)cc1	102	0.12	i	13	99	-2
COc1ccc(S(=O)(=O)N2CCCN(Cc3cccc(F)c3)CC2)cc1	80	.	i	-24	91	90*
OC1=C(O)c2nc3cc(F)ccc3nc21	.	0.59	.	.	.	.
CCN1C(=O)S/C(=C/c2ccsc2)C1=O	111	0.05	i	-19	98	-2
Cc1cc(C)nc(-n2nc(C)cc2NC(=O)c2cccc(S(=O)(=O)N(C)C)c2)n1	.	-0.31	.	.	.	.
c1ccc(OCCOCCN2CCOCC2)cc1	101	0.1	i	-55	95	5
Cc1ccc(S(=O)(=O)NCc2ccc(C(=O)N3CCN(Cc4ccccc4)CC3)cc2)cc1	62	-0.12	i	-4	63	77*
Cc1cccc(/C=C/C(=O)c2cc(Br)ccc(=O)c2O)c1	8	0.19	i	-17	5.2*	100*
COc1ccccc1NC(=S)N(Cc1cccnc1)Cc1ccccc1Cl	.	-0.23	i	.	.	77*
Cc1ccccc1C(=O)NC(C(=O)Nc1nc2c(s1)CCCC2)C(C)C (configuration not stated)	84	0.04	i	-38	82	50*

Screens from PubChem.
